SARS PLpro yeast – qHTS of Yeast-based Assay for SARS-CoV PLP; S. cerevisiae expressing SARS-CoV PLpro, growth rescue; actives 0.19% (n = 330,000); AID 485353, 2010; Potency, µM (titrated, usually from 32.9 µM), inactives show top-dose activity, positive = growth rescue, most hits filed as activators; calls by dose curve; also: 0% is about no effect; nearly all actives have a fitted effect of over 55% in size
HCV inh – qHTS Assay for Inhibitors of Hepatitis C Virus (HCV) | actives 3.4% (n = 340,000) | AID 651820, 2012 | Potency, µM (titrated, usually from 41.8 µM), for inactives: at the highest dose activity change, negative = inhibition, most hits filed as inhibitors | Huh7.5.1 HCVcc-Cre infection, luciferase reporter, 44 h; also: % is scaled to controls: 0 for no effect and ±100 for the full control effect
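Luciferase read-out (15 sec integration) after a 15 min room-temperature substrate step quantifies HCVcc-Cre infection. Cells, 1,000 per well, had compound added 4 h post-plating, then virus at ~0.5 moi, and were cultured 44 h.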
NS1 function inh – qHTS Assay for Inhibitors of Influenza NS1 Protein Function | Potency, µM (doses to about 46.1 µM), for the others: at the highest dose activity, positive = more growth | actives 0.4% (n = 270,000); calls by dose curve; also: actives are rising curves; nearly all actives have a fitted effect of over 50% in size
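Read-out: OD600 growth recovery of NS1-expressing budding yeast. Cells grown overnight at 30C in -URA glucose medium, washed, resuspended and diluted 1:100 in 2% galactose assay medium, pH 6.0. Same strain lacking NS1 served as positive control.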
Pf growth 48h – Primary qHTS for delayed death inhibitors of the malarial parasite plastid, 48 hour incubation | P. falciparum luciferase growth in erythrocytes, 48 h | Potency, µM (titrated, usually from 28.7 µM), for the others: at the top dose activity change, negative = inhibition, most hits filed as inhibitors | actives 5.9% (n = 310,000) | AID 504832, 2011; also: % is scaled to controls: 0 for no effect and ±100 for the full control effect
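Read-out is firefly luciferase luminescence from an integrated reporter in P. falciparum, so falling signal marks reduced parasite growth. Infected erythrocytes were at 2% hematocrit and 0.1% parasitemia (final) in Albumax-supplemented RPMI 1640.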
Pf growth 96h – Primary qHTS for delayed death inhibitors of the malarial parasite plastid, 96 hour incubation | P. falciparum luciferase reporter growth, 96 h | Potency, µM (doses to about 28.7 µM), without a hit: top-dose activity change, negative = inhibition, usual class: inhibitors | actives 6.9% (n = 320,000); also: % is scaled to controls: 0 for no effect and ±100 for the full control effect
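Luminescence readout: decreased luciferase signal marks inhibited growth of reporter-expressing P. falciparum in infected red cells (2% hematocrit, 0.05% parasitemia final), exposed to compound two generations (96 h, 37 C, 5% CO2).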
AMA1-RON2 inh – qHTS for Inhibitors of AMA1-RON; Towards Development of Antimalarial Drug Lead: Primary Screen; AlphaScreen AMA1-biotinylated RON2 peptide binding; actives 0.2% (n = 360,000); Potency, µM (highest dose often 58.2 µM), without a hit: at the top dose activity change, negative = inhibition, usual class: inhibitors; Plasmodium falciparum AMA1 (3D7) - RON2 peptide interaction;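 also: 0% = vehicle wells and -100% = peptide control; nearly all actives have a fitted effect of over 45% in size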
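AMA1 (3D7) with his tag at 25 nM final met compounds first, then biotinylated RON2 peptide at 25 nM; detection used donor plus acceptor beads, 10 µg/mL apiece, read by AlphaScreen after 30 min at room temperature.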
Starred values were filed as active, the others as inactive; ? = inconclusive; / = no result given. This is a sample that favours compounds with a hit; in the whole collection about 12% have one here. Unless noted, calls follow the shape of the dose curve; as a rule, active = well fitted curve in the direction sought with a large enough effect; inconclusive = small, poorly fitted or top-dose-only effect, or another doubt; inactive = no such curve, though single readings can be large; an effect the other way counts as inactive or inconclusive. Potency is read from the fitted curve at half-maximal effect.

SMILES	SARS PLpro yeast	HCV inh	NS1 function inh	Pf growth 48h	Pf growth 96h	AMA1-RON2 inh
COCCN1C=C(C(=O)OC)C(c2ccc3c(c2)OCO3)C(C(=O)OC)=C1	10%	-27%	0%	?	-17%	6%
Cc1ccc(NC(=O)c2cc(S(=O)(=O)N(C)C)ccc2N2CCCC2)cc1F	-3%	/	17%	0%	92%	14%
O=C(NCC1CCCO1)c1cc2ccccc2o1 (centres undefined)	0%	9%	2%	43%	19%	3%
COC(=O)C1=C(C)NC(=O)NC1c1ccc(-c2ccc(Cl)cc2)o1 (centres undefined)	1%	8.9µM*	2%	-15%	?	-1%
c1cc2n(c1)-c1c(ccc3c1OCO3)CNC2c1ccc2c(c1)OCO2 (centres undefined)	-4%	?	-9%	?	-22%	?
c1ccc(-c2nnc(CN3CCN(c4ccccc4)CC3)o2)cc1	-6%	5%	-7%	-4%	-25%	-9%
CCC1C(=O)NCCN1C(=O)c1ccc(OC)c(OC2CCN(C(C)=O)CC2)c1 (centres undefined)	-6%	-9%	-6%	22%	?	22%
CC1OC(O[C@H]2C[C@@H](O)[C@]3(CO)[C@@H]4C(CC[C@]3(O)C2)[C@@]2(O)CC[C@H](C3=CC(=O)OC3)[C@@]2(C)C[C@H]4O)C(O)C(O)C1O (some centres undefined)	/	/	/	-14%	1.3µM*	/
COC(=O)[C@]12CCCCC=C1N(CCC1=CCCCC1)C(=O)[C@H](CC(=O)N1CCOCC1)C2	/	/	/	/	/	2%
Cc1ccccc1C(=O)NNC(=O)C1CC(=O)N(c2ccc3c(c2)OCCO3)C1 (centres undefined)	1%	32%	/	-10%	16%	39%
O=C(Nc1nc2ccccc2n1CCOc1ccccc1)c1ccco1	0%	?	-26%	2.9µM*	2.9µM*	31%
CC1CCC(NC(=O)CN2C(=O)C3CCCN3c3ncc(Cl)cc32)CC1 (centres undefined)	-2%	?	?	3.7µM*	/	/
CN(C)c1nc(N/N=C\c2ccc(Cl)c([N+](=O)[O-])c2)nc(Nc2ccc(F)cc2)n1	/	22µM*	/	/	/	27%
CCOC(=O)C(=O)N(Nc1ccccc1C)c1ccccc1C	1%	6%	0%	?	-13%	-1%
O=[N+]([O-])c1cc(CN2CCCC2)c2cccnc2c1O	?	11%	?	9.3µM*	?	-16%
Nc1nc(Nc2ccccc2)nc(NC2CCCCC2)c1[N+](=O)[O-]	-8%	10µM*	12%	?	13µM*	-17%
CCc1ncc(CN2CCCC(C(=O)Nc3ccc(-c4cscn4)cc3)C2)cn1 (centres undefined)	26%	-3%	1%	1%	4%	-4%
Cc1ccc(NC(=O)c2ccc([N+](=O)[O-])o2)cc1C	-33%	13µM*	/	?	36%	5%
COCCN(CC(=O)Nc1cc(Cl)ccc1-n1cncn1)Cc1nc2ccccc2c(=O)[nH]1	-5%	12%	/	-11%	-10%	108%
CCc1ccc(CN2CCN(Cc3cc(Br)ccc3O)CC2)cc1	-5%	-28%	/	0.23µM*	1.2µM*	?
COc1ccc2nc(-c3ccccc3)[nH]c(=O)c2c1	/	2.8µM*	/	/	/	7%
Clc1ccc(COC(Cn2ccnc2)c2ccc(Cl)cc2Cl)cc1 (centres undefined)	-57%	?	-43%	2.1µM*	1.9µM*	-1%
N#Cc1ccccc1Oc1ccc(S(=O)(=O)N2CCCCC2)cn1	-4%	-7%	/	11%	45%	0%
COc1cc(C#Cc2c(-c3cncn3C)n(C)c3ccc(-c4ccc(OC)nc4)cc23)cc(OC)c1	1%	-33%	/	?	0.093µM*	2%
